USP28 inh: inhibitors of human USP28 deubiquitinase; Ubiquitin carboxyl-terminal hydrolase 28 (Homo sapiens), Q96RU2; purified USP28, Ub-rhodamine cleavage fluorescence, 30 min; inhibition, % at 25 µM; 47,000 compounds, 3% hits; AID 1645857, 2021
USP17 inh: inhibitors of human USP17 deubiquitinase; Ubiquitin carboxyl-terminal hydrolase 17-like protein 5 (Homo sapiens), A8MUK1; purified USP17, Ub-rhodamine cleavage fluorescence, 3 h; inhibition, % at 50 µM; 47,000 compounds, 6.5% hits
USP30 block: inhibitors of human USP30 deubiquitinase; Ubiquitin carboxyl-terminal hydrolase 30 (Homo sapiens), Q70CQ3; purified USP30, Ub-rhodamine cleavage fluorescence; inhibition, % at 25 µM; 47,000 compounds, 5.3% hits
OTUD3 inh: inhibitors of human OTUD3 deubiquitinase; purified OTUD3, Ub-rhodamine fluorescence, 2 h; inhibition, % at 25 µM; 47,000 compounds, 0.7% hits; AID 1645858, 2021
Target sequence (Q5T2D3 whole entry, looked up): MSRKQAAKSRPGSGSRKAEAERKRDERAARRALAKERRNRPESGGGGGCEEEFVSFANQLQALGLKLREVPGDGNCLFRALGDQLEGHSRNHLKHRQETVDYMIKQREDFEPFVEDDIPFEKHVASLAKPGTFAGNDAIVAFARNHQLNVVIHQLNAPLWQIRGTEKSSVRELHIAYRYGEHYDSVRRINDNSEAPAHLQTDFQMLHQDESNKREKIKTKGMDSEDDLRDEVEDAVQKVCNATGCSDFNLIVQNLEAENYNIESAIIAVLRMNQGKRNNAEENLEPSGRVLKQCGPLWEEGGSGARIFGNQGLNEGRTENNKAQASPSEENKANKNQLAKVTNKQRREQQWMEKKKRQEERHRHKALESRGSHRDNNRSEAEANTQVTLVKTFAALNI
Hits are given with their value; i = inactive; nt = not tested or not shown. Shown are actives, neighbours in structure and some others; about 11% of the full set was active somewhere. Rule as the data show it: active = inhibition above about 30%; inactive = the rest.

SMILES	USP28 inh	USP17 inh	USP30 block	OTUD3 inh
COCCCn1c(C(N)=O)cc2c(=O)n3cccc(C)c3nc21	i	40.0	i	i
CC(C)C(NC(=O)c1cc(=O)[nH]c2ccccc12)c1nc2ccccc2[nH]1 (centres undefined)	i	i	i	i
O=C(c1c2c(-c3ccccc3)ncnc2n2ccccc12)N1CCOCC1	i	i	i	i
O=C(CSc1nc2ccccc2n1S(=O)(=O)c1ccc(Br)cc1)Nc1ccc(Br)cc1F	i	34	i	i
O=C(Nc1ccc(Br)cc1F)c1ccc(S(=O)(=O)N2CCCC2)cc1	i	i	i	i
COc1ccnc2c1c(=O)n(CC(=O)NCc1ccccc1Cl)c(=O)n2C	i	i	42	i
Fc1ccc(-c2cnc(N3CCOCC3)nc2)cc1	i	i	i	i
COc1ccc(Cn2nnc(-c3cccc(Cl)c3)n2)cc1F	35	i	i	i
COc1ccccc1C(=O)Nc1ccccc1-c1nc(-c2ccccn2)no1	nt	32	nt	i
COc1cccc(CNC(=O)c2ccccc2NC(=O)c2ccc(F)cc2)c1	i	i	40.7	i
O=C(c1noc2c1CCc1sccc1-2)N1CCN(c2ccc(F)cc2)CC1	i	i	i	i
CC(=O)N1CCCC2(Cc3ccccc3CN2S(=O)(=O)c2ccccc2)C1 (centres undefined)	i	i	i	i
COc1ccc(CC(=O)NCC(c2ccc(F)cc2)N2CCOCC2)cc1 (centres undefined)	i	i	i	i
COc1ccc2c(c1)CCc1c-2n[nH]c1C(=O)N1CCN(C)CC1	i	i	i	i
CCn1c(SCC(=O)N2c3ccccc3CC2C)nnc1-c1ccc2c(c1)OCCO2 (centres undefined)	i	i	72.6	i
Cc1ccc(-c2cc3c(=O)n(Cc4noc(CN5CCC(C)CC5)n4)ccn3n2)cc1	i	i	38	i
Cc1ccc(C2=Nc3ccccc3N(CC(=O)Nc3cccc(C)c3C)C(=O)C2)cc1C	31.6	36.1	33.9	30.8
Cc1cc(C)c(NC(=O)Cc2sc(Nc3ccc(C)c(C)c3)nc2O)c(C)c1	i	i	i	i
CN1CC(=O)N(C2CCNC2)Cc2c1ncnc2N1CCCC(O)C1 (centres undefined)	i	i	i	i
Cc1sc(-c2cccnc2)nc1OC(=O)c1ccc(Cl)c(Cl)c1	i	37.9	61.9	i
Cn1nccc1-c1cc(CC2CCN(S(C)(=O)=O)C2)ncn1 (centres undefined)	i	i	i	i
CCCCn1cnc2c3cc(F)ccc3n(C)c2c1=O	i	65.0	64.6	i
CCOC(=O)c1sc2c(c1C)c(=O)n(Cc1ccccc1)c(=O)n2CC(N)=O	i	i	55	i
Cc1ccnc(C2CCN(C(=O)Cn3nnc4ccccc43)C2)n1 (centres undefined)	i	i	i	i
CCc1ccc(NC(=O)COc2cccc(-n3cnnn3)c2)cc1	i	i	63	i
SMILES	USP28 inh	USP17 inh	USP30 block	OTUD3 inh
CCc1ccc(NC(=O)c2sc3ncnc(N4CCN(C)CC4)c3c2C)cc1	34.5	i	i	i
Brc1ccc(-c2cn3c4ccccc4n(CCN4CCCCC4)c3n2)cc1	i	i	i	i
c1ccc(-c2cc(CSc3nc4ccccc4[nH]3)no2)cc1	i	32.5	i	i
COc1ccc(OC)c(C(=O)CSc2nc3nc(C)c(Br)cc3[nH]2)c1	i	49.8	i	i
CC(C)Cc1nc2sc3c(NCc4ccccc4)ncnc3c2c2c1COC(C)(C)C2	i	i	64	i
O=C(/C=C/c1ccc(F)cc1)N1CCCc2ccccc21	i	i	i	i
CCCCCCCCCCCCCCCC(=O)NC(CCC(=O)O)C(=O)NC(CCCN)C(=O)NC1Cc2ccc(cc2)OC(=O)C(C(C)CC)NC(=O)C(Cc2ccc(O)cc2)NC(=O)C(CCC(N)=O)NC(=O)C2CCCN2C(=O)C(C(C)C)NC(=O)C(CCC(=O)O)NC(=O)C(C(C)O)NC1=O (centres undefined)	i	i	i	i
Cc1ccc(NC(=O)c2ccn(COc3ccccc3Cl)n2)nc1	i	33	48	i
Cc1c(-c2noc(-c3ccccc3)n2)nnn1Cc1cccc(F)c1	i	i	i	i
CCC(C)NC(=O)C1(Cc2ccccc2-c2cccnc2)CCOCC1 (centres undefined)	i	i	i	i
O=C(CC[C@@H]1NC(=O)N(Cc2ccccc2)C1=O)Nc1cccc(Cl)c1	i	i	i	i
CNc1cc(C)nc(C2CN(C(=O)c3ccc(C)n(C)c3=O)CCO2)c1 (centres undefined)	i	i	32	i
